Source: PubChem
M1 PAM parental = counter-screen for M1 PAMs: effect in parental CHO-K1 cells; 360,000 compounds, 0.02% hits; activation, % at 3 µM; ATP EC20, Fluo-8 calcium fluorescence; 0% at ATP EC20, 100% at ATP max;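 active means activation above the run cutoff, the mean activation of all test compounds plus 3 SD, cut at about 40% in these data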;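 further: peak over basal fluorescence ratio in a 140 s read after ATP addition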
M1 antag = blocks human M1 muscarinic receptor; P11229; inhibition, % at 3 µM; 360,000 compounds, 1.3% hits; CHO-K1 hM1, Fluo-8 calcium fluorescence, ACh EC80 antagonist;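 active means percent inhibition above its own plate's cutoff, namely the mean of that plate's compound wells plus 3 SD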;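 further: peak over basal fluorescence ratio during 140 s after agonist addition; 0% = ACh EC80 plus DMSO and 100% = DMSO alone without agonist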
Target sequence (P11229 whole entry, looked up): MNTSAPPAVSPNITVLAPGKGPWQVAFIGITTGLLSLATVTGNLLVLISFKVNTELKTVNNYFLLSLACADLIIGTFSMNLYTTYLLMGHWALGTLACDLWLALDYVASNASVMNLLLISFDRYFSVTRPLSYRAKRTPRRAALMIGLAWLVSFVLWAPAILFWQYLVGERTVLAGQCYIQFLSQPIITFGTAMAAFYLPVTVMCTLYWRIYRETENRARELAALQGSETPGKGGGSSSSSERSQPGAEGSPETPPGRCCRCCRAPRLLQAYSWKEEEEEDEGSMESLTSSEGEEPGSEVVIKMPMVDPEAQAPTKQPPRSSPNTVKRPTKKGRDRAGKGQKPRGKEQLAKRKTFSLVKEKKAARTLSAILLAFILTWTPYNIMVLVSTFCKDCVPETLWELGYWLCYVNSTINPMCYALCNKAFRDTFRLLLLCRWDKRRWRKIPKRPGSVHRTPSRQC
M1 ag = activates human CHRM1 receptor; P11229; CHO-K1 hM1, Fluo-8 calcium fluorescence, agonist mode; 0% DMSO, 100% acetylcholine EC100; activation, % at 3 µM; 360,000 compounds, 0.33% hits; AID 588814;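 active means activation above the run's mean compound activation plus 3 SD, cut at about 16% in these data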;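 further: peak over basal fluorescence ratio within a 140 s kinetic read after compound addition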
CHO-K1 Ca antag = counter-screen for M1 antagonists: effect in parental CHO-K1 cells. ATP-induced calcium, Fluo-8 fluorescence. inhibition, % at 3 µM. 360,000 compounds, 0.6% hits. AID 602250;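 active means inhibition above a per-plate cutoff, the plate's mean sample inhibition plus 3 SD, cut at about 24% in these data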;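 further: 0% = DMSO plus EC80 ATP and 100% = DMSO alone without ATP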
CHRM1 PAM = human CHRM1 positive allosteric modulation; 360,000 compounds, 0.088% hits; CHO-K1 hM1, Fluo-8 calcium fluorescence, ACh EC20; 0% = ACh EC20, 100% = maximal ACh; AID 588819; activation, % at 3 µM; P11229; in the data active means activation above about 19%, passing the limit was not always enough
M1 ag parental = nonselective activator or artifact in parental CHO-K1 cells. Fluo-8 calcium fluorescence; scaled to maximal ATP response, vehicle zero. activation, % at 3 µM. 360,000 compounds, 0.48% hits. AID 602248; in the data active means activation above about 15%;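 further: untransfected CHO-K1 host cells lacking M1 receptor as counterscreen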
Active calls of the source: *. Only some compounds are listed: those with a hit (about 2.3% of all), similar ones and a draw of the others.

Screening COc1ccc(S(=O)(=O)N2CCCCC2)cc1NC(=O)CN(C)C1CCCCC1 returned M1 PAM parental 20, M1 antag -16, M1 ag -7, CHO-K1 Ca antag -13, CHRM1 PAM 8 and M1 ag parental 3.
Screening CN1CCC2(CC1)N=C(c1ccc(F)cc1)C(=S)N2C(=O)c1ccccc1 returned M1 PAM parental -12, M1 antag 45*, M1 ag -7, CHO-K1 Ca antag 10, CHRM1 PAM -26 and M1 ag parental 0.
`COCCCn1c(N)c(-c2nc3ccccc3n2C)c2nc3ccccc3nc21` gave M1 PAM parental 7, M1 antag 28*, M1 ag 4, CHO-K1 Ca antag 7, CHRM1 PAM -12 and M1 ag parental 10.
For Cc1cn([C@H]2C[C@H](O)[C@@H](CNC=O)O2)c(=O)[nH]c1=O the results were M1 PAM parental -1, M1 antag -21, M1 ag 2, CHO-K1 Ca antag 11, CHRM1 PAM 19 and M1 ag parental 1.
Screening COc1ccc(OC)c(NS(=O)(=O)c2ccc(-n3cccn3)cc2)c1 returned M1 PAM parental -10, M1 antag 1, M1 ag -1, CHO-K1 Ca antag 26*, CHRM1 PAM -6 and M1 ag parental 2.
`c1ccc(CNc2ncnc3nc[nH]c23)cc1` gave M1 PAM parental 10, M1 antag -20, M1 ag -1, CHO-K1 Ca antag 7, CHRM1 PAM 2 and M1 ag parental -1.
CCCCC(=O)Nc1ccc2c(c1)nc(CCN1CCN(c3ccccn3)CC1)n2C was read as M1 PAM parental -15, M1 antag 74*, M1 ag -9, CHO-K1 Ca antag -3, CHRM1 PAM -29 and M1 ag parental 1.
For O=C(NCC1CC1)c1ccc(-c2cn[nH]c2)c2ccoc12 the results were M1 PAM parental 17, M1 antag -16, M1 ag -4, CHO-K1 Ca antag -13, CHRM1 PAM 9 and M1 ag parental 0.
CCOc1ccc(NC(=O)COc2ccc(C(=O)NCCc3ccccc3)cc2)cc1 was read as M1 PAM parental -12, M1 antag -1, M1 ag -2, CHO-K1 Ca antag 29*, CHRM1 PAM 1 and M1 ag parental 1.
For CC(Oc1ccc(Br)cc1)C(=O)Nc1ccc(S(=O)(=O)N(C)C2CCN(C)CC2)cc1 (stereo not given) the results were M1 PAM parental -31, M1 antag 67*, M1 ag 55*, CHO-K1 Ca antag 57*, CHRM1 PAM -19 and M1 ag parental 55*.
Screening O=C(N/N=C/c1cn(-c2cccs2)nc1-c1ccccc1)c1ccccc1O returned M1 PAM parental -7, M1 antag 8, M1 ag -3, CHO-K1 Ca antag 29*, CHRM1 PAM -11 and M1 ag parental 13.
`CC(=O)/C(C(=N)N1CCN(C(c2ccccc2)c2ccccc2)CC1)=C(\C)O` gave M1 PAM parental 28, M1 antag 99*, M1 ag -5, CHO-K1 Ca antag -17, CHRM1 PAM -23 and M1 ag parental 1.
Screening CSC[C@@H]1NC(=S)N(c2ccc(C)cc2)C1=O returned M1 PAM parental -2, M1 antag -3, M1 ag -3, CHO-K1 Ca antag 3, CHRM1 PAM 7 and M1 ag parental 0.
`COC(=O)c1c(Sc2ccccc2)c2ccccc2n1C` gave M1 PAM parental 6, M1 antag -1, M1 ag 35*, CHO-K1 Ca antag -18, CHRM1 PAM -8 and M1 ag parental 0.
Screening COc1ccc(NC(=S)N(CCCN2CCCCC2)Cc2cccs2)cc1 returned M1 PAM parental -4, M1 antag 59*, M1 ag -9, CHO-K1 Ca antag 4, CHRM1 PAM -22 and M1 ag parental 0.
`Brc1ccc(-c2nn3c(-c4ccco4)nnc3s2)o1` gave M1 PAM parental -6, M1 antag -7, M1 ag -7, CHO-K1 Ca antag 25*, CHRM1 PAM 7 and M1 ag parental 0.
For O=C(O)CCCn1cc(NC(=O)c2c(F)cccc2F)cn1 the results were M1 PAM parental -4, M1 antag 5, M1 ag -6, CHO-K1 Ca antag 15, CHRM1 PAM -1 and M1 ag parental 16*.
COc1ccccc1CNC(=O)C1CCC(=O)N(CCCc2ccccc2)C1 (stereo not given) was read as M1 PAM parental 6, M1 antag -6, M1 ag -3, CHO-K1 Ca antag 32*, CHRM1 PAM 5 and M1 ag parental 2.
For CC(C)CCc1noc(CN2CCN(c3ccc(Cl)cn3)CC2)n1 the results were M1 PAM parental -13, M1 antag -3, M1 ag -8, CHO-K1 Ca antag 13, CHRM1 PAM 0 and M1 ag parental -1.
`CCC1CCCCN1CCCNC(=O)Cn1c2ccccc2c2nc(=O)cc(C)n21` (stereo not given) gave M1 PAM parental 3, M1 antag -9, M1 ag -6, CHO-K1 Ca antag -14, CHRM1 PAM 0 and M1 ag parental 0.
For COc1ccc(Cl)cc1Cn1c(C)c(C(=O)NCc2ccccc2C(F)(F)F)sc1=O the results were M1 PAM parental -9, M1 antag 14, M1 ag -8, CHO-K1 Ca antag 4, CHRM1 PAM -11 and M1 ag parental 0.
For O=C(Nc1ccccc1)Nc1ccc2nnsc2c1 the results were M1 PAM parental -11, M1 antag 59*, M1 ag 5, CHO-K1 Ca antag 25*, CHRM1 PAM -21 and M1 ag parental 18*.
`CCOC(=O)c1ccc(NC(=O)CSc2nc(=O)n(CCN3CCOCC3)c3c2CCC3)cc1` gave M1 PAM parental -3, M1 antag -8, M1 ag -8, CHO-K1 Ca antag -6, CHRM1 PAM 0 and M1 ag parental -1.
N=C1/C(=C\c2coc3ccc(O)cc3c2=O)C(=O)N=C2SC=CN12 was read as M1 PAM parental -12, M1 antag 21, M1 ag 25*, CHO-K1 Ca antag 15, CHRM1 PAM -12 and M1 ag parental 33*.
Cc1ccc(C(C(=O)NCc2ccccc2)N(Cc2cccs2)C(=O)c2ccc3c(c2)OCCO3)cc1 (stereo not given) was read as M1 PAM parental 13, M1 antag 33*, M1 ag -2, CHO-K1 Ca antag 13, CHRM1 PAM -17 and M1 ag parental 10.
For CCCCN(C(=O)COC(=O)COc1c(C)cc(C)cc1C)c1c(N)n(CCC)c(=O)[nH]c1=O the results were M1 PAM parental 12, M1 antag -13, M1 ag 2, CHO-K1 Ca antag -5, CHRM1 PAM 13 and M1 ag parental 2.
